Most compounds without a hit are left out; they make up all but 3.3% or so of the library.
Vaccinia mCherry: qHTS for Stage-Specific Inhibitors of Vaccinia Orthopoxvirus: mCherry Reporter Primary qHTS; AID 720579, 2013; Vaccinia virus mCherry reporter infection, fluorescence; Potency, µM (titrated, usually from 36.5 µM), usual class: inhibitors; hit rate 0.63% among 310,000; calls by dose curve; tested in A549 cells; further: nearly all actives have a fitted effect of over 35% in size
HCV inh: qHTS Assay for Inhibitors of Hepatitis C Virus (HCV). Huh7.5.1 HCVcc-Cre infection, luciferase reporter, 44 h. Potency, µM (doses to about 41.8 µM), most hits filed as inhibitors. hit rate 3.4% among 340,000; active means well fitted inhibition curve with a large enough effect; inconclusive means small, poorly fitted or top-dose-only effect, or another doubt; inactive means no such curve, though single readings can be large or run the other way
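1,000 cells/well; 4 h culture; + compound; + HCVcc-Cre (~0.5 moi); 44 h; luciferase substrate, RT 15 min; read 15 sec.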
VACV Venus inh: qHTS for Stage-Specific Inhibitors of Vaccinia Orthopoxvirus: Venus Reporter Primary qHTS; Vaccinia virus Venus reporter expression, fluorescence; Potency, µM (top dose mostly 36.5 µM), actives largely listed as inhibitors; hit rate 0.46% among 330,000; calls by dose curve; tested in A549 cells; further: nearly all actives have a fitted effect of over 30% in size
Hits are given with their value; n = inactive; u = inconclusive; x = no result shown; ! = a repeat was not active; [ ] = dose if it differs, or a comment.

SMILES	Vaccinia mCherry	HCV inh	VACV Venus inh
CC(=O)CCC1CC(c2ccc(Cl)cc2)=NO1 (stereo not drawn)	n	2.8µM	n
OC1OC[C@@H](O)[C@H](O)[C@H]1O (stereo partly drawn)	x	n	x
CNCCc1c[nH]c2ccc(O)cc12	n	3.2µM	n
Cc1onc(-c2ccccc2)c1C(=O)N1CCN(c2ncccc2C(F)(F)F)CC1	n	u	n
Cc1[nH]c2ccccc2c1/C=C/c1nc2ccccc2c(=O)[nH]1	13µM	n	u
COc1ccc(S(=O)(=O)Nc2ccc3c(c2)n(C)c(=O)n3C)cc1F	n	u	n
CNCCc1c[nH]c2ccccc12	n	n	n
Cc1ccccc1C(=O)OCC(=O)NCC1COc2ccccc2O1 (stereo not drawn)	n	n	n
O=C(Nc1ccccc1)c1cc2ccc3ccccc3c2s1	n[7.34 µM]	11µM	n[7.34 µM]
Cc1ccc(S(=O)(=O)c2cc3c(=O)n4ccccc4nc3n(C3CCCC3)c2=N)cc1	n	5µM	n
COc1cccc(CN(C)C(=O)CSCC(=O)Nc2cccc(C)c2)c1OC	x	n	x
CC(C)(C)c1ccc(CN(Cc2ccccc2)C(c2ccccn2)c2nnnn2C(C)(C)C)cc1 (stereo not drawn)	n	10µM	n
CCOC(=O)c1c(-c2ccccc2)csc1NC(=O)C1CCCO1 (stereo not drawn)	n	10µM	n
CC(=O)c1cc2ccccc2c2ccccc12	n	x	n
CC(C)=CCC/C(C)=C/Cc1c(O)ccc(C(=O)/C=C/c2ccc(O)cc2)c1O	u	25µM	n
CCCCCn1c(Sc2ncccn2)nc2c1c(=O)[nH]c(=O)n2C	x	n	n
CCN1CCN(c2ccc(NC(=O)COc3ccc([N+](=O)[O-])cc3)cc2)CC1	n	x	n
Cc1ccc(S(=O)(=O)NCCSc2nnnn2-c2ccc(Cl)c(C(=O)O)c2)cc1	n	x	n
Nc1ncccc1C(=O)OCC(=O)N1CCN(S(=O)(=O)c2ccc(Cl)cc2)CC1	x	n	x
CC(C)C[C@H]1CNC(=S)N1C[C@H]1CCCN1C[C@H](Cc1ccccc1)N1C[C@H](Cc2ccc(O)cc2)N(CC2CCCCCC2)C1=S	n	x	u
COc1cc2nc(N3CCN(C)CC3)nc(NC(C)C)c2cc1OC	n	x	n
COC(=O)c1ccc(NCc2cc(O)ccc2O)cc1O	n	u	n
Brc1ccc([C@H]2C=C[C@H]3CCCN4CC[C@H]2[C@@H]3[C@]42CO2)cc1	n	x	n
CC(C)N1CCc2c(sc(NC(=O)c3cc(-c4cccs4)nc4ccccc34)c2C(N)=O)C1	u	10µM	u
CC1C(=O)N(Cc2cn(Cc3ccco3)nn2)CCS(=O)(=O)N1Cc1ccc(-c2ccncc2)cc1 (stereo not drawn)	n	x	n
SMILES	Vaccinia mCherry	HCV inh	VACV Venus inh
OCCN1CCN(Cc2ccc3c(c2)CN(Cc2cc4ccccc4o2)CCO3)CC1	n	x	n
COc1cccc(NS(=O)(=O)c2ccc3c(c2)CCCN3C(=O)C2CCC2)c1	n	x	n
CC(NC(=O)c1cc(F)ccc1F)c1nnc2n1CCN(Cc1ccccc1O)CC2 (stereo not drawn)	n	x	n
COC(=O)c1cc(CNC(=O)c2ccc3ncccc3c2)cc(NC(=O)c2ccccc2Cl)c1	n	x	n
COC(=O)c1c(NC(=O)Cc2cccs2)sc2c1CCC(C)C2 (stereo not drawn)	n	u	n
C=CCOc1ccccc1OCC(O)CNC(C)C (stereo not drawn)	n	1µM	n
CCCCNC(=O)C(C)N(CCN(C)C)C(=O)CCCN1C(=O)NC(c2ccc([N+](=O)[O-])cc2)C(C(=O)OCc2ccccc2)=C1C (stereo not drawn)	u	22.4µM	u
CC(C)(CCc1ccccn1)C(=O)CCCc1ccccn1	n	n	n
Cn1c(=O)c2c(nc(CN3CCc4ccccc4C3)n2Cc2ccccc2)n(C)c1=O	n	13µM	n
COc1ccc(CNC(=O)c2cnn(-c3ncc4c(n3)-c3ccccc3CC4)c2C)cc1OC	n	x	n
CNC(=O)c1c(NC(=O)c2ccco2)sc2c1CCC2	x	11µM	x
CCCCCCCCCCOC(=O)Cn1c(COc2ccc(OC)cc2)[n+](C)c2ccccc21	u	u	11µM
CCCCCCN(C(=O)CCCCCN1C(=O)NC(c2ccc(-c3ccccc3)cc2)C(C(=O)OCc2ccccc2)=C1C)C(C)C(=O)NCCCC (stereo not drawn)	x	n[8.37 µM]	x
COc1ccc(NC(=O)Nc2cccc(F)c2)c(OC)c1	n	n	n
CN(C)c1ncnc2c1ncn2[C@H]1CN(Cc2ccco2)C[C@@H](CO)O1	n	x	n
NNC(=O)c1ccc(OCC2CC(c3ccc(Cl)cc3)=NO2)cc1 (stereo not drawn)	n	u	u
Cc1cc(C)cc(Cn2ncc(Cl)c(Cl)c2=O)c1	n	u	n
Cc1cccc(OC(C)C(=O)Nc2nc(-c3ccncc3)cs2)c1 (stereo not drawn)	u	u	n
Cc1cc(Cl)c(S(=O)(=O)NC2CCCC2)cc1OCC(=O)NC1CCCCC1	x	7.1µM	x
COc1cc2c(NC3CCN(C)CC3)nc(N3CCCN(C)CC3)nc2cc1OCC1CCCNC1 (stereo not drawn)	n	x	n
COc1ccc(C)cc1-n1nnnc1SC(C)C(=O)NC1CCCC1 (stereo not drawn)	x	n	x
CNC[C@@H]1Oc2ccc(NS(=O)(=O)c3ccc(OC)cc3)cc2CC(=O)N([C@H](C)CO)C[C@@H]1C	n	n	n
COc1ccccc1N1CCN(C(=O)c2ccc3nc(-c4ccco4)c(-c4ccco4)nc3c2)CC1	11.2µM	11.2µM!	u
COc1cc2c(NC3CCN(C)CC3)nc(N3CCCN(C)CC3)nc2cc1OCCCCN(C)C	u	x	10µM
C#C[C@]1(O)CCC2C3CCC4=C(CCC(=O)C4)C3CC[C@@]21C (stereo partly drawn)	n	x	n
SMILES	Vaccinia mCherry	HCV inh	VACV Venus inh
COc1cccc(/C=N/NC(=S)Nc2cccnc2)c1	n	u	n
CN(CC1CCCN(CCc2ccc(Cl)cc2)C1)C(=O)c1ccco1 (stereo not drawn)	n	u	n
CCCCCOC(=O)Cn1c(=O)oc2ccccc21	n	n	n
C/C(=C\C(=O)c1ccc(C)cc1)Nc1cccc(O)c1	n	13µM	n
Cc1cccc(N(CC(O)Cn2c3ccccc3c3ccccc32)S(=O)(=O)c2ccc(F)cc2)c1 (stereo not drawn)	n	x	n
COc1ccccc1CCc1nnc(CCC(=O)NCC(C)Oc2cccnc2)o1 (stereo not drawn)	x	n	x
CCCCOC(=O)Cn1c(=O)n(CC(=O)OCCCC)c2ccccc21	x	n	n
O=C(Nc1ccc(Oc2ccc(Cl)cc2)c(Cl)c1)c1cc(I)cc(I)c1O	n	32µM	u
CSc1ccc(NS(=O)(=O)c2ccc(-n3cnnn3)cc2)cc1	n	n	n
CC(C)NC(=O)c1ccccc1NC(=O)/C=C/c1ccc([N+](=O)[O-])cc1	x	11µM	x
CC(=O)COc1ccc2c3c(c(=O)oc2c1C)CCCCC3	n	11.2µM	u
Oc1ccc(C[C@H]2CNC(=S)N2CC2CCCN2C[C@H](Cc2ccc(O)cc2)N2C[C@H](Cc3ccccc3)N(CCc3ccccc3)C2=S)cc1 (stereo partly drawn)	u	4.47µM	u
Cc1ccnc(NS(=O)(=O)c2ccc(NC(=O)Cc3ccc(Br)cc3)cc2)n1	x	n	x
COc1ccc(-c2nc(Cn3c(SCc4ccc(C)cc4)nc4cccnc43)c(C)o2)cc1OC	n	x	n
Cc1cc(/C=C(/C#N)c2nc3ccccc3[nH]2)c(C)n1-c1cc(C(=O)O)cc(C(=O)O)c1	n	n	n
Cc1ccccc1Nc1nc(N)nc(-c2oc3ccccc3c2C)n1	n	n	n
Nc1cc2c(cc1Cl)-c1ccc([N+](=O)[O-])cc1C2=NO	n	5.6µM	n
O=C(/C=C/c1ccc([N+](=O)[O-])cc1)c1cccs1	n	n	n
CCCn1c2ccccc2c2nnc(SCC(=O)Nc3ncccn3)nc21	x	n	11µM
O=C(Nc1ccc(F)c(Cl)c1)c1ccc2c(Cl)c3c(nc2c1)CCCC3	n	x	n
CC(C)CNC(=O)C1(C)CCCCCN1C(=O)c1cc(C#N)cs1 (stereo not drawn)	n	x	n
CCOC(=O)C1CCN(C(=O)c2cnn(-c3ccc(F)cc3)c2-n2cccc2)CC1	n	x	n

High-throughput results deposited in PubChem by National Center for Advancing Translational Sciences (NCATS).
